Assay results as given in PubChem BioAssay (Tox21).
Inconclusive results are not listed. Active and inactive are the calls of the source. Unless noted, the call rests on the fitted dose curve; in most records, active means well fitted curve in the direction sought with a large enough effect in the repeat runs; inconclusive means weak or mixed curves; inactive means no such curve, though single readings can be large; an effect the other way counts as inactive or inconclusive.

How the values were obtained:
[1] = qHTS assay to identify small molecule agonists of the vitamin D receptor (VDR) signaling pathway - cell viability counter screen (AID 743224); further: nearly all actives have a fitted effect of over 50% in size; further: potency means the concentration at half of the fitted maximal effect
Summary of the method: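 Compounds were pin-transferred onto VDR-bla cells plated 4 h earlier; following 16 h incubation at 37C, cell viability was quantified by CellTiter-Glo luminescence after 30 min at room temperature.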

[2] = qHTS assay to identify small molecule antagonists of the vitamin D receptor (VDR) signaling pathway - cell viability counter screen (AID 743225); further: nearly all actives have a fitted effect of over 50% in size
Summary of the method: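 HEK293T VDR-bla; cpd + 1a,25-(OH)2D3 3 nM final, 16 h 37C/5% CO2; B/G FRET substrate 2 h RT; then CellTiter-Glo 30 min RT, luminescence.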

[3] = qHTS assay to identify small molecule agonists of the NFkB signaling pathway - cell viability counter screen (AID 1159515; calls by dose curve; further: nearly all actives have a fitted effect of over 55% in size; further: potency means the concentration at half of the fitted maximal effect)
Summary of the method: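 Parallel cytotoxicity counter screen in ME-180 cells carrying an NFkB-response-element beta-lactamase reporter, 2,000 cells/well. Compound exposure lasted 5 hr at 37 C, 5% CO2. Cell viability was quantified by CellTiter-Glo luminescence.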

[4] = qHTS assay to identify small molecule agonists of the endoplasmic reticulum stress response signaling pathway (AID 1159516; active means well fitted activation curve with a large enough effect in the signal ratio in the repeat runs, not every such curve was filed as active; the % refers to the signal ratio)
Summary of the method: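 Using a HeLa line with an ESRE-driven beta-lactamase gene, agonist activity was measured by FRET substrate fluorescence (460 and 530 nm emission) after cells were treated with compounds for 5 hr at 37 C and 5% CO2.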

[5] = qHTS assay to identify small molecule agonists of the endoplasmic reticulum stress response signaling pathway - cell viability counter screen (AID 1159517; calls by dose curve;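 further: HeLa cells carrying an ER stress response element beta-lactamase reporter; series mostly up to about 61 µM; nearly all actives have a fitted effect of over 50% in size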)
Summary of the method: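 Cpd-treated ESRE-bla HeLa (5 hr, 37 C) → LiveBLAzer 2 hr RT → CellTiter-Glo 30 min RT → luminescence.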

[6] = qHTS assay to identify small molecule antagonists of the retinoid-related orphan receptor gamma (ROR-gamma) signaling pathway - cell viability counter screen (AID 1159520); further: nearly all actives have a fitted effect of over 50% in size
Summary of the method: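 Tet-on ROR gamma CHO cells (1,000/well) were plated 4 hr, given compounds in DMSO for 2 hr at 37 C, then induced with 1 uM final doxycycline for 16 hr. Viability was read as ATP by CellTiter-Glo luminescence after 30 min.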

[7] = biological target: Retinoic acid receptor RXR-alpha (Homo sapiens) (UniProt P19793); test: qHTS assay to identify small molecule agonists of the RXR signaling pathway (AID 1159527; calls by dose curve; further: nearly all actives have a fitted effect of over 35% in size)
Summary of the method: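 Cells plated at 2,000/well, rested 5 hr at 37 C, pin-dosed with DMSO compound solutions, incubated 16 hr, then loaded with B/G FRET substrate for 2 hr at RT before dual-emission fluorescence reading.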

[8] = qHTS assay to identify small molecule agonists of the RXR signaling pathway - cell viability counter screen (AID 1159529)
Summary of the method: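 Steps: seed RXR-alpha-UAS-bla HEK 293T cells in assay medium containing 2% charcoal-stripped FBS; incubate 5 hr; add compounds in DMSO; incubate 16 hr at 37 C; after the bla read, add CellTiter-Glo and read luminescence at 30 min.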

[9] = qHTS assay to identify small molecule antagonists of the retinoid acid receptor (RAR) signaling pathway - cell viability counter screen (AID 1159551); further: nearly all actives have a fitted effect of over 35% in size; further: potency means the concentration at half of the fitted maximal effect
Summary of the method: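 ATP-based viability, C3RL4 cells, 6 h at 37 C with 1 uM final retinol co-added after compound; luminescence read 30 min post CellTiter-Glo, RT.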

[10] = qHTS assay to identify small molecule antagonists of the retinoic acid receptor (RAR) signaling pathway (AID 1159552; further: nearly all actives have a fitted effect of over 50% in size)
Summary of the method: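 Retinol at 1 uM final stimulated RARE-luciferase expression in C3RL4 cells exposed to test compounds for 6 hr at 37 C. Reduced luminescence, read 30 min after detection reagent, indicated pathway antagonism.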

[11] = qHTS assay to identify small molecule antagonists of the estrogen related receptor (ERR) signaling pathway - cell viability counter screen (AID 1224818);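 further: series mostly up to about 46 µM; viability measured after 17.5 h of compound exposure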
Summary of the method: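 Quantitative high-throughput viability counter screen in ERR cells. Compounds (DMSO) incubated 17.5 h at 37 C; read-out was CellTiter-Fluor fluorescence.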

[12] = qHTS assay to identify small molecule antagonists of the estrogen related receptor (ERR) signaling pathway (AID 1224819)
Summary of the method: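 ERR reporter cell line (NTP) plated at 2,000 cells/well, settled 6 h at 37C/5% CO2, then exposed to LOPAC compounds for 18 h at 37C. One-Glo luciferase luminescence read after 30 min at room temperature.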

[13] = qHTS assay to identify small molecule agonists of the estrogen related receptor (ERR) signaling pathway (AID 1224820)
Summary of the method: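 After 6 h plating (2,000 cells/well) and 18 h compound treatment at 37 C, ERR cells were lysed with One-Glo and luminescence read after 30 min at room temperature.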

[14] = qHTS assay to identify small molecule antagonists of the estrogen related receptor signaling pathway with the pleiotropic PPARgamma coactivator (PGC) cell viability counter screen (AID 1224822; further: series mostly up to about 46 µM)
Summary of the method: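 Cytotoxicity in the PGC/ERR cell line is assessed with CellTiter-Fluor, read as fluorescence intensity 30 min after reagent addition, following 17.5 h compound treatment at 37 C.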

[15] = qHTS assay to identify small molecule agonists of the estrogen related receptor signaling pathway with the pleiotropic PPARgamma coactivator (PGC) (AID 1224823)
Summary of the method: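 Luminescence from One-Glo reagent (30 min, room temperature) was read after 18 h compound treatment at 37 C of PGC/ERR cells plated 6 h beforehand; compounds delivered in DMSO by pin tool.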

[16] = qHTS assay to identify small molecule agonists of the AP-1 signaling pathway - cell viability counter screen (AID 1159525; calls by dose curve; further: nearly all actives have a fitted effect of over 55% in size; further: potency means the concentration at half of the fitted maximal effect)
Summary of the method: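 Each titration point was normalised to DMSO and tetra n-octyl ammonium bromide controls. The read was Cell Titer Glo luminescence after 30 min at RT, following 5 h compound exposure of ME-180 AP-1-bla cells at 37 °C.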

[17] = qHTS assay to identify small molecule agonists of the AP-1 signaling pathway (AID 1159526; calls by dose curve; further: potency means the concentration at half of the fitted maximal effect)
[18] = qHTS assay to identify small molecule agonists of the retinoic acid receptor (RAR) signaling pathway (AID 1159553); further: potency means the concentration at half of the fitted maximal effect
Summary of the method: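 Quantitative high-throughput format: the Tox21 10K library was tested on C3RL4 RARE-luciferase cells for 6 hr at 37 C and 5% CO2, with luminescence measured after a 30 min room-temperature reagent step.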

[19] = biological target: Nuclear receptor ROR-gamma (Homo sapiens) (UniProt P51449); test: qHTS assay to identify small molecule antagonists of the retinoid-related orphan receptor gamma (ROR-gamma) signaling pathway (AID 1159521; further: nearly all actives have a fitted effect of over 50% in size; further: potency means the concentration at half of the fitted maximal effect)
Summary of the method: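 Cells were plated, rested 4 h at 37 C, exposed to compounds for 2 h, then given 1 uM final doxycycline hyclate to induce RORγ expression. After 16 h, ONE-Glo luminescence from the ROR response element reporter was measured.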

Measured: Potency

Sequence of Retinoic acid receptor RXR-alpha (Homo sapiens) (P19793 whole entry, looked up): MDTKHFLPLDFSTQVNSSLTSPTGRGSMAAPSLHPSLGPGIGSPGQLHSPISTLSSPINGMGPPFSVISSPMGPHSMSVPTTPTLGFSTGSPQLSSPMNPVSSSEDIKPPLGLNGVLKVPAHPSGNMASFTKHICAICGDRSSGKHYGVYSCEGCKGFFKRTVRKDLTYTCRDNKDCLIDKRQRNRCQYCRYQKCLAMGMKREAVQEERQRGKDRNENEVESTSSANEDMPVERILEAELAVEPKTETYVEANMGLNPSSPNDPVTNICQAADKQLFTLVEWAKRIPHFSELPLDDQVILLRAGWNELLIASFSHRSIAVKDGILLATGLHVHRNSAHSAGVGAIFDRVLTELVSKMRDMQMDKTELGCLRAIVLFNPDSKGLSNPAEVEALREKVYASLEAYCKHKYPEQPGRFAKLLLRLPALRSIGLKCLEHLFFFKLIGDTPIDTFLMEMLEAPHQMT

c1ccc(-c2ccccn2)nc1
not listed: [16] | [17] | [18] | [19]
inactive: all other assays above

Nc1ncn([C@H]2C[C@H](O)[C@@H](CO)O2)c(=O)n1
inactive: [1] | [2] | [3] | [4] | [5] | [16] | [8] | [9]

COc1ccnc(CS(=O)c2nc3ccc(OC(F)F)cc3[nH]2)c1OC (centres undefined)
inactive: [1] | [2] | [3] | [4] | [5] | [6] | [17] | [7] | [8] | [9]

CC[N+](C)(CC)CCOC(=O)C(O)(c1ccccc1)C1CCCCC1 (centres undefined)
inactive: [1] | [2] | [3] | [4] | [5] | [6] | [17] | [8] | [9] | [18]

Nc1ccc(N)c2c1C(=O)c1ccccc1C2=O
inactive: [1] | [2] | [3] | [4] | [5] | [17] | [7] | [10]
active: [9] 30.6 µM

C[N+](C)(C)CCOC(=O)CCC(=O)OCC[N+](C)(C)C
not listed: [9] | [12] | [13] | [15] | [16] | [19]
inactive: all other assays above

Cc1ccc(C(C)OC(=O)C2(C)CCC(C(=O)O)C2(C)C)cc1 (centres undefined)
not listed: [6] | [11] | [12] | [13] | [14] | [15] | [16] | [19]
inactive: all other assays above

COc1cc2nc(Cl)nc(N)c2cc1OC
not listed: [6] | [9] | [11] | [12] | [13] | [14] | [15] | [19]
inactive: all other assays above

CC(C)Cc1ccc(C(C)C(=O)OCc2ccccn2)cc1 (centres undefined)
inactive: [1] | [2] | [3] | [4] | [5] | [17] | [8] | [9]
active: [16] 0.239 µM

C#C[C@]1(O)CC[C@H]2[C@@H]3CCc4cc(OC5CCCC5)ccc4[C@H]3CC[C@@]21C
active: [3] 21.3 µM | [19] 10.6 µM
inactive: [1] | [4] | [5] | [9] | [10] | [18]

CC(=O)c1cccc([N+](=O)[O-])c1
inactive: [1] | [2] | [3] | [4] | [5] | [16] | [17] | [8] | [9]

CC(=O)NO
inactive: [1] | [2] | [3] | [4] | [5] | [6] | [17] | [8] | [9] | [18]

C[C@H](CCC(=O)O)[C@H]1CC[C@H]2[C@@H]3CC[C@@H]4C[C@H](O)CC[C@]4(C)[C@H]3C[C@H](O)[C@]12C
inactive: [3] | [4] | [5] | [16] | [9] | [10] | [18]

CC(C)CC(=O)C1C(=O)c2ccccc2C1=O
active: [19] 17.2 µM
inactive: [1] | [3] | [4] | [5] | [16] | [17] | [8] | [9] | [18]

O=C(O)c1ccccc1Cl
not listed: [11] | [12] | [13] | [14] | [15] | [16] | [19]
inactive: all other assays above

CC1(c2ccccc2)OC(C(=O)O)=CC1=O (centres undefined)
inactive: [1] | [3] | [4] | [5] | [6] | [17] | [7] | [8] | [10] | [18]

CCOCC(O)COc1ccc(NC(=O)CC[S+](C)C)cc1 (centres undefined)
not listed: [6] | [11] | [12] | [13] | [14] | [15] | [16] | [19]
inactive: all other assays above

CCN(CC)CCOC(=O)C(Cc1cccc2ccccc12)CC1CCCO1 (centres undefined)
active: [17] 21.3 µM
inactive: [1] | [2] | [3] | [4] | [5] | [16] | [9] | [10] | [18]

O=C(O)C1(C(=O)Nc2ccc(Cl)cc2Cl)CC1
inactive: [1] | [2] | [3] | [4] | [5] | [6] | [9] | [10]
active: [18] 6.11 µM

CCOC(=O)Cc1cccc2ccccc12
not listed: [11] | [12] | [13] | [14] | [15] | [16] | [19]
inactive: all other assays above

CCOc1ccc(N)c([N+](=O)[O-])c1
not listed: [5] | [6] | [11] | [12] | [13] | [14] | [15]
inactive: all other assays above

CCCCCCCCCCCCN1CCCCCC1=O
inactive: [4] | [6] | [19] | [9] | [10] | [18]
active: [1] 30.9 µM | [3] 54.9 µM
